# Screening data deposited in PubChem BioAssay by National Center for Advancing Translational Sciences (NCATS).
# Only a selection was taken, and hits are over-represented in it overall.
# PGK inhibitor – blocks T. brucei phosphoglycerate kinase; actives 0.043% (n = 380,000); Potency, µM (titrated, usually from 57.5 µM), without a hit: at the top dose activity change, negative = inhibition, usual class: inhibitors; P07378; PGK/GAPDH coupled, Kinase-Glo luminescence, 60 min; also: potency is read from the fitted curve at half-maximal effect; nearly all actives have a fitted effect of over 60% in size
#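 Luminescent ATP detection (Kinase-Glo Plus) follows a 60-minute room-temperature incubation, with wells lacking PGK as controls. Buffer: 100 mM TEA (pH 7.6), 5 mM MgCl2, 0.01% Tween-20. Coupling enzyme GAPDH (100 nM final) supplies unstable 1,3-BPG in-well.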
# Pin1 inh – blocks the human prolyl isomerase Pin1. Q13526. Potency, µM (doses to about 115 µM), without a hit: top-dose activity, negative = inhibition, most hits filed as inhibitors. Pin1 FP peptide displacement, HiFluor488, 10 min. actives 0.009% (n = 390,000); active = well fitted inhibition curve with a large enough effect in the polarisation, with a control signal flat, not every such curve was filed as active; inconclusive = small, poorly fitted or top-dose-only effect, or effect the other way, or a change in a side signal; inactive = no such curve, though single readings can be large or run the other way; the % refers to the polarisation; also: potency is read from the fitted curve at half-maximal effect
# Target sequence (Q13526 whole entry, looked up): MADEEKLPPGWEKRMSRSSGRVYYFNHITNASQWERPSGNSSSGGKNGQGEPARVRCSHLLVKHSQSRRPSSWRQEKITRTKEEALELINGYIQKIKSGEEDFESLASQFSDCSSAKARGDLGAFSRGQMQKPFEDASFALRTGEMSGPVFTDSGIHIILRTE
# Tb PFK inh – inhibitors of T. brucei phosphofructokinase; actives 0.17% (n = 330,000); T. brucei PFK, ADP-Glo luminescence; Potency, µM (highest dose often 57.5 µM), for the others: at the highest dose activity, negative = inhibition, usual class: inhibitors; O15648;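 also: potency is read from the fitted curve at half-maximal effect; 0% = uninhibited 1x PFK enzyme wells and -100% = no-enzyme wells; nearly all actives have a fitted effect of over 60% in size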
#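 Activity is normalized to no-enzyme wells (full inhibition) and 1.25 nM enzyme wells (no inhibition). Reaction: 0.5 mM F6P, 0.1 mM ATP, 45 min RT, ADP-Glo luminescence; concentration-response curves fitted and classed by quality.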
# PI5P4K alpha inh – inhibitors of human PI5P4K alpha | actives 1.2% (n = 330,000) | max response, % | P48426 | AID 652105 | PI5P4Kalpha enzyme, ADP-Glo luminescence, 60 min; hits give low values; active = max response of -50% or lower; inconclusive = between -30% and -50%; inactive = -30% or higher; also: value at the top dose of about 77 µM
#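 Controls without substrate or without enzyme flank wells where PI5P4Kalpha converts substrate using 5 microM ATP (final). Incubation lasts 60 minutes at room temperature; ADP formed is read by ADP-Glo luminescence.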
# PI4K2A inh – blocks human PI4K2A kinase activity. actives 0.13% (n = 420,000). purified PI4K2A, ADP-Glo luminescence, 1 h; hits give low values. activity change, negative = inhibition, % at 76.9 µM; in the data active = activity change below about -50%; inconclusive = mostly about -30% to -49%;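 also: -100% = wells without enzyme as full effect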
# Target sequence (Q9BTU6 whole entry, looked up): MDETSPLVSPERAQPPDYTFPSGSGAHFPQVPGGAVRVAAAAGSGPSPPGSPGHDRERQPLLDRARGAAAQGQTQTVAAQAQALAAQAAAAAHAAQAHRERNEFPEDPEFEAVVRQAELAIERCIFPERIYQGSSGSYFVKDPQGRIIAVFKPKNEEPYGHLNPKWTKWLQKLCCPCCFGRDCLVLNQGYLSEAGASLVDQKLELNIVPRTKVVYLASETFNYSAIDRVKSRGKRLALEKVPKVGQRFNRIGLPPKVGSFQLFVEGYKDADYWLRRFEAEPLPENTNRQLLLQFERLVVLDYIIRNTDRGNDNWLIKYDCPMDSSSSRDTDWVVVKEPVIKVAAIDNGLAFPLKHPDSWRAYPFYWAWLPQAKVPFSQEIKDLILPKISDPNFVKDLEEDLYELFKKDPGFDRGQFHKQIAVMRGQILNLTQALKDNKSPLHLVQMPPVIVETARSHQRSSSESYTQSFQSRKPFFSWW
#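 In this quantitative HTS, ADP production by PI4K2A was quantified luminescently after 1 h at ambient temperature; 100 microM adenosine served as plate-quality control.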
# Numbers without * were called inactive; i = inactive; ? = inconclusive; . = no result shown; ! = not active in a repeat; [ ] = another dose, or the depositor's remark. Unless noted, calls follow the shape of the dose curve; as a rule, active = well fitted curve in the direction sought with a large enough effect; inconclusive = small, poorly fitted or top-dose-only effect, or another doubt; inactive = no such curve, though single readings can be large; an effect the other way counts as inactive or inconclusive. Unless noted, % is scaled to controls: 0 for no effect and ±100 for the full control effect.
SMILES,PGK inhibitor,Pin1 inh,Tb PFK inh,PI5P4K alpha inh,PI4K2A inh
Cc1ccc([N+](=O)[O-])cc1-c1ccc(/C=C(\C#N)c2[nH]nc(N)c2C#N)o1,-2%,?,?,-55*,4
COc1ccc(-c2cc3nc(CCl)[nH]c(=O)c3s2)cc1,-17%,14%,-21%,?,-50*
CC(=O)C1CCN(c2ncc(-c3cccc(N(C)C)c3)s2)CC1,.,-1%,.,.,.
COc1cc(-c2ccc3ncnc(NCc4nc(C)cs4)c3c2)cc(OC)c1OC,.,-7%,.,.,.
O=C(c1cccc([N+](=O)[O-])c1)N1CCN(Cc2ccc3c(c2)OCO3)CC1,2%,-2%,-20%,0,-69*
CN(CCC#N)C(=O)COC(=O)c1c2c(nc3ccccc13)/C(=C\c1ccco1)CC2,-29%,?,.,?,-52*
CC[n+]1ccc(C[n+]2ccccc2)c2ccccc21,i,?,-6%,-53*,-14
O=C(/C=C/c1ccccc1Cl)c1ccc(O)cc1,-7%,7%,13%,-54*,-5
C=CC1CN2CCC1CC2[C@@H](O)c1ccnc2ccc(OC)cc12 (stereo not given in full),.,-1%,.,.,.
COc1ccc(Cc2nnc(NC(=O)Cc3cccs3)s2)cc1OC,?,?,-12%,-92*,-12
CN1N=C(C(N)=O)CCC1=O,.,.,.,.,3
O=C(NCc1cccc(CNC(=O)C(=O)NCc2ccco2)c1)C(=O)NCc1ccco1,?,9%,-2%,-53*,?
COc1cc(OC)cc(C(=O)Nc2nnc(NC(=S)Nc3ccccc3)s2)c1,-4%,144%,7%,-55*,-5
CCC(C)CNC(=O)c1oc(=O)c2ccccc2c1-c1ccc(C)cc1 (stereo not given),.,.,.,.,4
O=C(CCCCn1ccc(=O)[nH]c1=O)Nc1ccc(C(=O)O)c(O)c1,-8%,3%,.,-71*,3
O=[N+]([O-])c1cc2oc3c(c2c(C=NCc2ccncc2)c1O)CCCC3,-10%,5%,-5%,-81*,-13
S=c1[nH]nc(COc2ccccc2)n1/N=C/C=C/c1ccco1,-7%,?,-15%,-52*,-9
COC(=O)[C@]12C[C@H](CC(=O)NCc3ccc(OC)c(OC)c3)C(=O)N(CCc3ccc(OC)c(OC)c3)C1=C[C@H](C1CCCC1)O[C@@H]2C,.,.,.,.,-3
C/C=C/C(=O)Nc1cccc(C2=NOC3(C2)C[C@H](C(N)=O)N(C(=O)/C=C/C)C3)c1 (stereo not given in full),-6%,-2%,1%,0,1
COc1cccc(CNC(=O)C2CCCN(c3ncccn3)C2)c1OC (stereo not given),.,.,.,.,-6
O=C1Cc2cc(S(=O)(=O)N3CCN(c4ccc(C(F)(F)F)cc4)CC3)ccc2N1,.,5%[230 µM],.,.,.
Cc1ccc(C(=O)Nc2cccc(C(F)(F)F)c2)cc1NC(=O)c1c[nH]c2cc(C(F)(F)F)ccc2c1=O,-5%,-1%,-1%,-1,-5
Cc1ccc(S(=O)(=O)NN=CC=CC=NNS(=O)(=O)c2ccc(C)cc2)cc1,3%,.,.,-61*,-4
O=C(Cc1cc(=O)[nH][nH]1)N/N=C/C=C/c1ccccc1,i,?,5%,-60*,-26
O=c1c2cc([N+](=O)[O-])cc([N+](=O)[O-])c2[nH]n1-c1ccccc1,?,?,-11%,-98*,?
SMILES,PGK inhibitor,Pin1 inh,Tb PFK inh,PI5P4K alpha inh,PI4K2A inh
CN(C)C=Nc1nonc1-c1ccccc1,7%,9%,3%,2,3
CNC(C)C(=O)NC(C(=O)N1CCCC1C(=O)Nc1cccc2ncccc12)C(C)C (stereo not given),.,.,.,.,-4
COc1ccc(-n2c(SCC(=O)Nc3ccc4c(c3)OCCO4)nnc2-c2ccccc2)cc1,.,.,.,.,-1
COc1cccc(/C(O)=C2/C(=O)C(=O)N(Cc3ccco3)C2c2ccncc2)c1 (stereo not given),-14%,5%,-30%,1,-2
O=C(CSc1ccsc1[N+](=O)[O-])N1CCN(c2ccc(Cl)cc2)CC1,-11%,-5%,?,-62*,-8
O=C(/C=C/c1ccccc1)N1CCC(c2ccccc2)C1 (stereo not given),4%,0%,0%,0,-1
Cc1cccc(C#Cc2ccccc2)n1,-12%,0%,-16%,-12,-50*!
C/C(=N\NC(=O)c1ccc(NS(=O)(=O)c2cccs2)cc1)c1cccs1,-9%,-2%,17%,-56*,0
CCOC(=O)CSC1=NC(=O)/C(=C/c2ccc(OC)cc2)S1,-8%,?,2%,-51*,1
COc1ccccc1NC(=O)CCCCCN1C(=O)c2cccc([N+](=O)[O-])c2C1=O,-1%,-11%,0%,-1,-1
O=S(=O)(c1ccc2c(c1)OCCO2)N1CCN(S(=O)(=O)c2c(F)ccc(O)c2F)CC1,.,27%,.,.,.
N[C@H](C(=O)O)c1ccc(O)cc1,.,.,.,.,i
Cc1ccc(S(=O)(=O)NCC(=O)OCC(=O)c2ccc(Br)s2)cc1,11%,3%,-2%,-52*,-6
O=C(CSc1ccsc1[N+](=O)[O-])NCc1ccco1,-19%,?,-13%,-71*,-4
O=c1[nH]c2ccc(Cl)cc2[nH]1,-3%,0%,.,0,-1
Cc1ccc(N2CCN(C3=NC(=O)/C(=C\c4cn[nH]c4-c4ccccc4)S3)CC2)cc1,-6%,6%,-2%,-25,2
Cc1ccc(-n2ncc3c(=O)[nH]c(SCC(=O)NCC4CCCO4)nc32)cc1 (stereo not given),-8%,-1%,-3%,-1,-1
O=C(CCC1CCN(Cc2ccccc2)CC1)c1ccc2c(c1)NCCCC2,.,.,.,.,1
COc1cc(/C=N/N2C(C)CCCC2C)cc(Br)c1O (stereo not given),i,-8%,5%,4,2
O=C1CSC(=S)N1N=Cc1c(O)ccc2ccccc12,-10%,?,.,-73*,-11
O=C(NNc1nc(-c2ccc(F)cc2)cs1)c1ccccc1,-2%,4%,-4%,-53*,7
O=c1cc(-c2ccccc2Cl)oc2cccc(O)c12,-10%,4%,-4%,-7,3
CCOc1cc(/C=C2\SC(=S)N(NS(=O)(=O)c3ccccc3)C2=O)ccc1O,.,100%,24%,-67*,-7
CC(=O)c1ccc(-n2c(-c3cc(-c4ccco4)[nH]n3)n[nH]c2=S)cc1,i,-12%,-14%,-57*,-1
CC(C)N1CCc2c(sc(NC(=S)NC(=O)c3ccccc3)c2C#N)C1,-8%,?,-28%,-51*,4
